# Results taken from PubChem BioAssay (NCI).
# This is part of a sample that, as a whole, favours compounds with a hit. Of some 79,000 tested, about 15% had one in any assay. A number with no mark means an inactive call. Cut-off read from the data, not from the text of the source: active = growth inhibition above about 70%; inactive = the rest.
# Experiment: NCI Yeast Anticancer Drug Screen. Data for the bub3 strain (AID 167)
# Conditions: S. cerevisiae bub3 mutant strain, at 3.7 µM, hits give high values
# In short: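 Screening used yeast with an engineered genetic alteration affecting cell cycle control. Compound-exposed cultures were compared with vehicle cultures, and reduced growth was taken as inhibition.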
row,SMILES,growth inhibition [%]
1,CCN(CC)CC[n+]1ccc2c(C)c3[nH]c4ccc(O)cc4c3c(C)c2c1,3
2,O=[n+]1c2ccc(Cl)cc2n([O-])c2ccc(Cl)cc21,0
3,CCOP(=O)(OCC)C(Cc1ccccc1)N=C(c1ccccc1)c1ccccc1 (centres undefined),-35
4,CC[C@@]1(O)C(=O)OCc2c1cc1n(c2=O)Cc2cc3c(N)cccc3nc2-1,-32
5,COC1C=COC2(C)Oc3c(C)c(O)c4c(c3C2=O)/C(=N/C2CCC(O)OC2C)C=C(NC(=O)/C(C)=C\C(=O)C2CC2C(O)C(C)C(O)C(C)C(OC(C)=O)C1C)C4=O (centres undefined),-6
6,COc1cc2c(c(OC)c1OC)-c1c(cc3c(c1OC)OCO3)CC(C)C(C)(O)C2OC(=O)c1ccccc1 (centres undefined),11
7,O=c1ssc2ncccc12,4
8,O=C1C2C(C(=O)N1c1ccc(OCc3ccccc3)cc1)C1c3ccccc3C2C2CCCCN21 (centres undefined),-8
9,COc1ccc(-c2cn(-c3ccc(I)cc3)c3ncnc(N)c23)cc1,-2
10,CCOC(=O)C(NC(=O)c1ccccc1)(N1CCN(c2cc3c(cc2F)c(=O)c(C(=O)O)cn3C2CC2)CC1)C(F)(F)F (centres undefined),2
11,C/C(=N\O)C1CC2C=C(C#N)C1N(Cc1ccccc1)C2 (centres undefined),-5
12,CC/C(=C(\c1ccccc1)c1ccc(OCCN(C)C)cc1)c1ccccc1,10
13,COc1ccccc1N=NC(C(=O)c1ccccc1)C(=O)c1ccccc1,-17
14,CC(O)C(O)C(O)C(/C=N\Nc1ccccc1)=N/Nc1ccccc1 (centres undefined),-3
